Most compounds without a hit are left out; they make up all but 19% or so of the library.
TDP1 cell noCPT: qHTS for Inhibitors of human tyrosyl-DNA phosphodiesterase 1 (TDP1): qHTS in cells in absence of CPT; DT40 Tdp1-/- hTDP1 cells, no CPT, ATP luminescence, 48 h; Potency, µM (series often up to 46.2 µM), actives largely listed as inhibitors; 15% of 420,000 active; AID 686978, 2013; also: nearly all actives have a fitted effect of over 55% in size
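DT40 Tdp1-/-;hTDP1 cells, no CPT (DMSO vehicle only), 400 cells/well; compounds pin-transferred; ≥48 hr, 37 °C; CellTiter-Glo 30 min RT dark, luminescence read.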
IL-1B inflam inh: blocks inflammasome-driven IL-1 beta release; activity change, % at 57.5 µM; AID 743279; THP-1 LPS/ATP IL-1B secretion, AlphaLISA, 16 h; hits give low values; 4.7% of 360,000 active; in the data active = activity change below about -50%; inconclusive = mostly about -30% to -49%
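Secreted IL-1B measured by AlphaLISA bead assay after 16 h compound exposure of THP-1 cells; compounds (final up to 57.5 uM) added 1 h before LPS (250 ng/mL) and ATP (1.25 mM) stimulation; lower signal means less secretion.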
HT1080-NT tox: kills 2HG-producing HT-1080-NT fibrosarcoma cells; HT-1080-NT fibrosarcoma viability, CellTiter-Glo ATP luminescence, 48 h; Potency, µM (series often up to 46.1 µM), actives largely listed as cytotoxic; 1.6% of 360,000 active; AID 686970;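 also: NT is the 2HG producing partner of a matched IDH1 knockdown line; nearly all actives have a fitted effect of over 55% in size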
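Read-out is CellTiter-Glo luminescence after 10 minutes at room temperature, following 48 hours' compound treatment of HT-1080-NT cells (750 cells/well, RPMI, 5% FBS, 37 degrees C).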
HT1080 IDH1KD tx: toxicity to HT-1080 IDH1 knockdown cells (counter line); HT-1080 IDH1 knockdown viability, ATP luminescence, 48 h; Potency, µM (top dose mostly 46.1 µM), usual class: cytotoxic; 2% of 360,000 active; AID 686971
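Cytotoxicity counter-line: IDH1KD HT-1080, 48 h, CellTiter-Glo. Curves classed by r2, magnitude and activity.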
TDP1 cell CPT: growth inhibition of DT40 Tdp1-/-;hTDP1 cells with camptothecin (screen for TDP1 inhibitors) | chicken DT40 Tdp1-/-;hTDP1 cells + 20 nM CPT, ATP luminescence, 48 h | Potency, µM (top dose mostly 46.2 µM), actives largely listed as inhibitors | 12% of 420,000 active | AID 686979; also: nearly all actives have a fitted effect of over 55% in size
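Chicken DT40 Tdp1-/- cells complemented with human TDP1, 400 cells/well, exposed to compounds plus 20 nM camptothecin for at least 48 h at 37 C; viability read as ATP content by CellTiter-Glo luminescence.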
Numbers stand for hits; – = inactive; ? = inconclusive; · = no result shown; [ ] = another dose, or the depositor's remark. Unless noted, calls follow the shape of the dose curve; as a rule, active = well fitted curve in the direction sought with a large enough effect; inconclusive = small, poorly fitted or top-dose-only effect, or another doubt; inactive = no such curve, though single readings can be large; an effect the other way counts as inactive or inconclusive.

SMILES	TDP1 cell noCPT	IL-1B inflam inh	HT1080-NT tox	HT1080 IDH1KD tx	TDP1 cell CPT
Cn1nc(CC(=O)NCc2cccc3ccccc23)c2ccccc2c1=O	9.2µM	–	–	?	7.31µM
CCN(CC)S(=O)(=O)c1cccc(C(=O)/C=C2/N(C)c3ccccc3C2(C)C)c1	15µM	?	–	–	21µM
Cc1ccc(C(=O)N2CCC3(CC2)NCCc2[nH]cnc23)cc1C	–	–	–	–	–
COc1ccc(C(=O)NC(=S)Nc2ccc(CN3CCOCC3)cc2)cc1Br	10µM	–	–	–	?
C[C@H]1CN([C@@H](C)CO)C(=O)CCCn2nncc2CO[C@H]1CN(C)S(=O)(=O)c1ccc(Oc2ccccc2)cc1	11.6µM	–	–	–	18.4µM
CCCN(CCC)C(=O)C1CCCN(S(=O)(=O)c2cc(Br)cc3c2N(C(=O)CC)CC3)C1 (configuration not stated)	21µM	·	·	·	?
Cc1nc(Nc2ccc(Cl)c(Cl)c2)sc1C(=O)Nc1ccccc1	15µM	–	?	–	6.5µM
Cc1ccc(NC2CCCN(C(=O)c3ccoc3)C2)cc1C (configuration not stated)	–	–	–	–	–
COc1ccc(-c2nc3ccc(C)cn3c2NCc2ccc3c(c2)OCO3)cc1	?	–	–	–	–
CC1CCc2c(sc3ncn4c(SCC(=O)NCc5ccco5)nnc4c23)C1 (configuration not stated)	20.6µM	–	–	–	?
O=C(Nc1ccccc1)C1Cc2c(-c3ccccc3Oc3ccccc3)ccnc2O1 (configuration not stated)	?	-57	?	?	?
CCC(=O)Nc1cc(C(=O)O)ccc1Sc1ccc(C)cc1	–	–	–	–	–
COc1cc(OC)c(NC(=O)C2CCN(S(=O)(=O)c3c(C)noc3/C=C/c3c(C)cc(C)cc3C)CC2)cc1Cl	–	·	·	·	–
O=c1c2ccccc2nc(/C=C/c2cccnc2)n1CCc1ccccc1	13µM	-71	?	?	15µM
Cc1ccc(NC(=O)C2CCN(S(=O)(=O)c3ccc4c(c3)NC(=O)CO4)CC2)cc1	?	–	–	–	–
O=C(/C=C/c1ccc(S(=O)(=O)N2CCOCC2)cc1)NCCc1ccc(C(F)(F)F)cc1	?	–	–[9.24 µM]	–	?
COc1ccc(N2C(=O)C3CCCN3C2c2ccccc2Cl)cc1 (configuration not stated)	–	–	–	–	–
O=C1C(NS(=O)(=O)c2cccs2)=C(N2CCN(Cc3ccccc3)CC2)C(=O)c2ccccc21	16µM	–	–	–	?
Cc1cc(C)c2oc(C(=O)Nc3ccc(S(=O)(=O)N4CCCC(C)C4)cc3)cc(=O)c2c1 (configuration not stated)	?	–	–	–	14.6µM
CCCNC(=O)c1ccccc1NC(=O)c1ccc2c(c1)NC(=O)C(C)S2 (configuration not stated)	6.51µM	–	–	9.2µM	10.3µM
C=CCN1C(=O)/C(=C/c2ccc(OC(C)=O)c(OCC)c2[N+](=O)[O-])SC1=S	?	-76	9.2µM	21µM	?
COc1ccc(CCn2c(=S)[nH]c(=O)c3cccnc32)cc1OC	0.1µM	·	?	?	0.224µM
CCOC(=O)c1c(C)[nH]c(C(=O)OCC(=O)Nc2cc(C)c(Cl)cc2OC)c1C	4.61µM	–	–	–	3.66µM
O=C(N/N=C/c1ccc(Cl)c([N+](=O)[O-])c1)c1ccc2c(c1)OCCO2	–	–	–	–	–
COc1ccccc1-c1cnc(C(O)c2ccc(Cl)c(Cl)c2)[nH]1 (configuration not stated)	16.4µM	–	–	?	?
SMILES	TDP1 cell noCPT	IL-1B inflam inh	HT1080-NT tox	HT1080 IDH1KD tx	TDP1 cell CPT
Cc1cccc(-n2c(O)c(C=Nc3cccc(O)c3)c3ccccc3c2=O)n1	?	–	–	–	20.6µM
COc1ccccc1OCC(=O)Nc1nnc(-c2ccco2)s1	–	–	–	–	–
COC(=O)c1ccc(N2CCC(c3cc(-c4ccc(OC)cc4)n[nH]3)CC2)c([N+](=O)[O-])c1	18.4µM	–	?	?	20.6µM
CN(Cc1ccccc1)C(=S)NC(=O)c1cccs1	?	–	–	–	?
Cc1nc(N2CCN(c3ccccn3)CC2)c2c(C)c(C(=O)Nc3c(C)cc(Br)cc3C)sc2n1	?	?	–	–	?
CC12C=CC(=O)C=C1C(F)CC1C3CCC(O)(C(=O)CO)C3(C)CC(O)C12F (configuration not stated)	?	–	?	?	–
Cc1ccc(C)c(C(C)NC(=S)NCc2ccc(F)cc2)c1 (configuration not stated)	?	–	?	?	23µM
CCN1CCSc2ccc(C(=O)NCc3cccc(Br)c3)cc21	?	?	–	–	?
O=C(c1c[nH]c(C(=O)C(Cl)(Cl)Cl)c1)c1ccc(F)cc1F	13µM	–	–	–	?
COc1ccc(Cl)cc1NC(=O)CN(C)C(=O)c1cc(-c2ccncc2)nc2ccccc12	15µM	–	–	–	23µM
Cc1cccc(C)c1-n1nnnc1C(c1ccnc2ccccc12)N(C)Cc1ccccc1 (configuration not stated)	16.4µM	–	–	–	?
CC(=O)NC12CC3CC(C1)CC(C(=O)N1CCN(S(=O)(=O)c4ccc([N+](=O)[O-])cc4)CC1)(C3)C2	–	–	–	–	–
CCOc1ccc(S(=O)(=O)c2c(C(=O)c3ccc(CC)cc3)cnc3ccc(C)cc23)cc1	23µM	·	·	·	?
Cc1nc(-c2ccc(C)c(S(=O)(=O)N3CCC(C(=O)Nc4ccc(Cl)cc4)CC3)c2)no1	?	·	·	·	16µM
CC(=O)Nc1ccc2sccc2c1	–	–	–	–	–
O=C(CN(C(=O)CNS(=O)(=O)c1ccc(F)cc1)C1CCCC1)NCc1ccco1	–	–	–	–	–
COc1ccc(N(C)S(=O)(=O)c2cccc(C(=O)NCC3CCCCC3)c2)cc1	13µM	-50.2	–	–	23.1µM
Cn1cc(C(=O)Nc2ccccn2)c(=O)c2ccccc21	–	–	–	–	–
COc1ccc(NS(=O)(=O)c2ccc(O)c(NS(=O)(=O)c3ccc(NC(C)=O)cc3)c2)cc1	–	–	–	–	–
COc1ccc(OC2OC3COC(C)(C)OC3C(O)C2NC(C)=O)cc1 (configuration not stated)	–	–	–	–	–
CCOc1ccccc1N1CCN(C(=O)Nc2ccc(F)c(Cl)c2)CC1	23.1µM	–	–	–	?
CC1CN(C(=O)CSc2nnc3c(Cl)cc(Cl)cn23)CC(C)O1 (configuration not stated)	–	–	–	–	–
COC(=O)c1cc(CNC(=O)c2cccc(N(C)C)c2)cc(NC(=O)c2ccccc2Cl)c1	–	·	·	·	–[9.04 µM]
COc1ccc(NC(=O)c2cccc(S(=O)(=O)Nc3ccc(Br)cc3)c2)cn1	23.1µM	-80.0	?	?	?
CCN(CC)C(=O)c1sc2nc(-c3ccc(OC)cc3)cn2c1C	?	?	–	–	–
CCOC(=O)Cn1nc(-c2ccccc2)c2cnc3ccc(OCC)cc3c21	21µM	·	·	·	13µM
